# Results from PubChem BioAssay AID2284156 (EPA ToxCast).
# Activity calls are given as the source filed them. Rule for the calls: active = hit-call score of the fitted dose curve at least 0.9, where 1 is the maximum; inactive = score below 0.9.
# Target: Muscarinic acetylcholine receptor M5 (Homo sapiens) (UniProt P08912)
# Test: ERF_FR_GPCR_hCHRM5: Eurofins (ERF) G Protein-Coupled Receptor (GPCR) Radioligand Binding LeadHunter Assay for human Muscarinic Acetylcholine Receptor M5 Antagonism, conducted at France lab site
# Description: ERF_FR_GPCR_hCHRM5 is a biochemical, single-readout assay that uses extracted gene-proteins in a cell-free assay. Measurements were taken 1 hour after chemical dosing in a 96-well plate. See M5 Human Acetylcholine (Muscarinic) GPCR Binding (Antagonist Radioligand) Assay, Cerep.ERF_FR_GPCR_hCHRM5 is an assay component calculated from the ERF_FR_GPCR_hCHRM5 assay. It is designed to measure radioligand binding using a type of binding reporter as detected by scintillation counting with radiometry technology.Data from the assay component ERF_FR_GPCR_hCHRM5 was analyzed at the assay endpoint, ERF_FR_GPCR_hCHRM5, in the positive analysis fitting direction relative to DMSO as the negative control and baseline of activity. Using a type of binding reporter, loss-of-signal activity can be used to understand changes in binding as they relate to gene CHRM5. To generalize the intended target to other relatable targets, this assay endpoint is annotated to the gpcr intended target family, where the subfamily is acetylcholine (Muscarinic).
# Human cells are incubated for 60 minutes at room temprature with [3H]4-DAMP ligand (0.3 nM) and 4-Damp methiodide as control inhibitor.Test Sample Requirements: Minimum for 1) Screen: 60 ul of 10 mM stock -OR- 1 mg (pre-weighed) for 10 uM final testing. 2) Dose Response: 90 ul of 10 mM stock -OR- 1 mg (pre-weighed) for a top concentration at 10 uM.
# Sequence of Muscarinic acetylcholine receptor M5 (Homo sapiens) (P08912 whole entry, looked up): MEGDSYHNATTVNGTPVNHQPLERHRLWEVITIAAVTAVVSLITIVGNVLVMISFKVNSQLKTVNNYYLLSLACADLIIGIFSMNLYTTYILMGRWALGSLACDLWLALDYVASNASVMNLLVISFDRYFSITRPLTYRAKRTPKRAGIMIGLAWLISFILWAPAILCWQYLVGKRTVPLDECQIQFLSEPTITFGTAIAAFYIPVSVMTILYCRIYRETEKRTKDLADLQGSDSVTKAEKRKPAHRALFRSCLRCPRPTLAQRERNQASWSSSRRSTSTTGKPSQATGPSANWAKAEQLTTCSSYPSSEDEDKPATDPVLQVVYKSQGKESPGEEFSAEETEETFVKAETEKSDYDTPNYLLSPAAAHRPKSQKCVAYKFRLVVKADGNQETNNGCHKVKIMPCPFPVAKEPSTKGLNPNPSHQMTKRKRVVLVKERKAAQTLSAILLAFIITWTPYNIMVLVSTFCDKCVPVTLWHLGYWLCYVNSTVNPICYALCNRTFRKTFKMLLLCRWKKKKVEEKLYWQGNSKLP
row,SMILES,outcome
1,O=C(/C=C/c1ccc(O)cc1)CC(=O)/C=C/c1ccc(O)cc1,inactive
